Shown are actives, neighbours in structure and some others; about 9.5% of the full set was active somewhere.
Tau fibril FP – qHTS for Inhibitors of Tau Fibril Formation, Fluorescence Polarization; Potency, µM (top dose mostly 57.7 µM), for the others: top-dose activity, negative = inhibition, actives largely listed as inhibitors; K18 P301L tau heparin fibrillization, Alexa594 FP, 6 h; 280,000 compounds, 0.39% hits; further: nearly all actives have a fitted effect of over 55% in size
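FP of Alexa 594-tau after heparin (20 uM) induction. Substrate: human K18 P301L, 15 uM unlabeled, 0.24 uM labeled. Buffer 100 mM sodium acetate pH 7. 6 hr, 37 C.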
Tau fibril ThT – qHTS for Inhibitors of Tau Fibril Formation, Thioflavin T Binding | recombinant tau K18 P301L, heparin-induced fibrillization, ThT fluorescence | Potency, µM (series often up to 57.4 µM), without a hit: at the highest dose activity, negative = inhibition, hits mostly inhibitors | 270,000 compounds, 2.1% hits | AID 1460, 2008; further: nearly all actives have a fitted effect of over 55% in size
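ThT emission at 510 nm, taken 1 hr after adding 30 uM dye, quantifies aggregates formed when 20 uM heparin acts on human tau K18 P301L for 6 hr at 37 C.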
Tau fluor counter – Counterscreen qHTS for Inhibitors of Tau Fibril Formation, Fluorescence Polarization | tau K18 P301L Alexa594 fluorescence, heparin fibrillization | Potency, µM (titrated, usually from 57.7 µM), for the others: at the highest dose activity change, negative = decrease | 280,000 compounds, 0.93% hits | AID 1463, 2008; further: nearly all actives have a fitted effect of over 55% in size
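Human tau K18 P301L (15 uM unlabeled, 0.24 uM Alexa 594-labeled) in 100 mM sodium acetate pH 7 with 20 uM heparin, 6 hr at 37 C. ThT 30 uM added, 1 hr ambient; Alexa 594 FP and total fluorescence read at 555/632 nm.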
NPSR antag – qHTS Assay for Antagonists of the Neuropeptide S Receptor: cAMP Signal Transduction | Q6W5P4 | CHO-NPSR cells, cAMP TR-FRET, antagonist mode | Potency, µM (doses to about 38.3 µM), for the others: at the top dose activity change, negative = inhibition, most hits filed as inhibitors | 220,000 compounds, 1% hits; further: nearly all actives have a fitted effect of over 50% in size
Target sequence (Q6W5P4 whole entry, looked up): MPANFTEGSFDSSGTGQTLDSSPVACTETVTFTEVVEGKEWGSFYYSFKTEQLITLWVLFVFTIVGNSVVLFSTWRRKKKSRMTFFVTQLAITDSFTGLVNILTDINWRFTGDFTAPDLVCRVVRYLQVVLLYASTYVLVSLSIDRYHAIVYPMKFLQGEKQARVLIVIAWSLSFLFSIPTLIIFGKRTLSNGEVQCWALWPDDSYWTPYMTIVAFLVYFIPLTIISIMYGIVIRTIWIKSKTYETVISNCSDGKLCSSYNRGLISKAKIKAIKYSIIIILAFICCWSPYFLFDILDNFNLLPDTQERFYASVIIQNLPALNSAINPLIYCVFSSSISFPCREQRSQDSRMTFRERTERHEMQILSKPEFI
HPGD inh – qHTS Assay for Inhibitors of HPGD (15-Hydroxyprostaglandin Dehydrogenase); purified HPGD, NADH fluorescence kinetic, PGE2 substrate; Potency, µM, for the others: at the highest dose activity change, negative = inhibition, hits mostly inhibitors; 150,000 compounds, 4.3% hits; AID 894, 2007; active means well fitted inhibition curve with a large enough effect, not every such curve was filed as active; inconclusive means small, poorly fitted or top-dose-only effect, or another doubt; inactive means no such curve, though single readings can be large or run the other way
Target sequence (P15428 whole entry, looked up): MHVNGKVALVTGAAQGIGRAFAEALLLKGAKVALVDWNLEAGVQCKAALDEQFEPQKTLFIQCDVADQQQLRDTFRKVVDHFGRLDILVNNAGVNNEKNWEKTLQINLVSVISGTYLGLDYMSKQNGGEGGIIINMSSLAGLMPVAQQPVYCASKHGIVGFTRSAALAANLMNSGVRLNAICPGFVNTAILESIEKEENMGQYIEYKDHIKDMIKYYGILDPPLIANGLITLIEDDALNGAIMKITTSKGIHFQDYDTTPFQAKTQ
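NADH formation kinetics: reaction with 30 uM PGE2 and 1 mM NAD+ (final), 20 nM enzyme, Tris-HCl pH 8 with Tween 20, after 15 min compound preincubation at room temperature. Fluorescence change, last versus first of five reads.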
ALDH1A1 inh – qHTS Assay for Inhibitors of Aldehyde Dehydrogenase 1 (ALDH1A1); Aldehyde dehydrogenase 1A1 (Homo sapiens), P00352; Purified ALDH1A1, NADH fluorescence, propionaldehyde substrate; Potency, µM (top dose mostly 75.3 µM), for inactives: top-dose activity, negative = inhibition, hits mostly inhibitors; 220,000 compounds, 7.3% hits; active means well fitted inhibition curve with a large enough effect, not every such curve was filed as active; inconclusive means small, poorly fitted or top-dose-only effect, or another doubt; inactive means no such curve, though single readings can be large or run the other way;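 further: plate controls were no enzyme wells and a reference inhibitor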
Active calls of the source: *; ? = inconclusive; · = not tested or not shown; ! = a repeat was not active; [ ] = another dose, or the depositor's remark. Unless noted, the call rests on the fitted dose curve; in most records, active means well fitted curve in the direction sought with a large enough effect; inconclusive means small, poorly fitted or top-dose-only effect, or another doubt; inactive means no such curve, though single readings can be large; an effect the other way counts as inactive or inconclusive. Unless noted, on the % scale 0 is the no-effect control and ±100 the full control effect; potency means the concentration at half of the fitted maximal effect.

SMILES	Tau fibril FP	Tau fibril ThT	Tau fluor counter	NPSR antag	HPGD inh	ALDH1A1 inh
CCOc1cc(NC(=O)c2ccccc2C)c(OCC)cc1NC(=O)C1=Cc2ccccc2OC1	4.7%	7.3%	-4.5%	-8.9%[46.1 µM]	-7.4%	6.7%
CCOC(=O)c1sc(NC(=O)Nc2ccccc2)cc1C	?	?	14.1µM*[quencher]	-25.0%	-12.6%	-13.0%
c1ccc2c(Cn3nnc4ccccc43)cccc2c1	1.7%	-9.8%	-16.3%	-10.3%[46.1 µM]	28.2µM*	?
O=C(c1ccc(SCc2ccco2)c([N+](=O)[O-])c1)N1CCOCC1	-1.9%	0.6%	2.2%	0.6%	·	3.7%
Cc1[nH]c2ccccc2c1/C=C/c1nc2ccccc2c(=O)n1CCO	17.4%	?	10µM*[quencher]	-20.2%	·	-5.2%
COc1ccccc1CNC(=O)CCCCn1c(=O)c2ccccc2n(Cc2c(C)cc(C)cc2C)c1=O	-1.4%	-3.3%	0.7%	·	·	·
S=C(Nc1ccc2nc(-c3ccccn3)c(-c3ccccn3)nc2c1)N1CCOCC1	?	12.6µM*	?	6.3%	·	?
CCN1CCN(c2ccc(NC(=O)c3cccc(OCc4ccccc4)c3)cc2)CC1	-1.7%	-9.8%	-4.6%	-9.8%[46.1 µM]	?	-2.4%
COc1ccccc1N1CCN(C(=O)COc2cc(C)cc(C)c2)CC1	0.7%	-13.6%	-16.3%	-21.1%	·	3.8%
CC(C)=CCCC1(C)C=Cc2c(c(C)cc3c2[nH]c2ccccc23)O1 (stereo not drawn)	-9.6%	?	8.91µM*[quencher]	·	-7.7%	10.3%
Cc1cc(C)nc(N=Nc2c(O)n(Cc3ccc(Cl)cc3)c3ccccc23)n1	?	?	10.8%	-59.9%	-5.5%	-2.2%
N#C/C(=C\c1ccc(Sc2ccc(Cl)cc2)o1)c1nc2ccccc2[nH]1	?	?	7.08µM*[quencher]	-47.5%	-16.3%	-4.9%
CC(C)n1c(O)c(N=NC(=O)c2ccccc2NS(=O)(=O)c2cccs2)c2ccccc21	-0.3%	?	-16.6%	-39.4%	-8.9%	-11.1%
S=C(Nc1ccc2nsnc2c1)NC1CCCCC1	?	28.2µM*	?	-49.8%	?	?
Cn1c(CNc2ccc(Cl)cc2)nc2ccccc21	1.9%	?	-17.0%	-2.3%[46.1 µM]	-5.8%	4.0%
COC(=O)C1=C(N)OC2=C(C(=O)CC(C)(C)C2)C1c1cccs1 (stereo not drawn)	-6.3%	-8.3%	-4.6%	-17.3%[46.1 µM]	22.4µM*	-10.6%
CC/C=C\C/C=C\C/C=C\CCCCCCCC(=O)O	?	28.2µM*!	-15.4%	·	-3.2%	10µM*!
O=[N+]([O-])c1cc(-c2nnc(Nc3ccccc3)c3ccccc23)ccc1N1CCOCC1	15.3%	?	?	-5.4%	14.1µM*	?
COC(=O)C1=C(C)NC(=O)/C1=C\c1cc(C)n(-c2c(C)cccc2C)c1C	-15.4%	?	-17.4%	-6.6%[46.1 µM]	-6.3%	17.8µM*
CN(C)c1ccc(/C=N/O)cc1	3.4%	-15.6%	-3.1%	-3.5%	·	-1.2%
CC1=C(C#N)C(c2ccc3ncccc3c2)C(C#N)=C(C)N1	-1.8%	-13.1%	-11.7%	-6.5%[46.1 µM]	-6.1%	2.5%
CCN(CC)S(=O)(=O)c1ccc(N=Nc2c(C)[nH]n(C(N)=S)c2=O)cc1	1.0%	?	-16.9%	-8.7%[46.1 µM]	35.5µM*	7.94µM*
CCOC(=O)N1CCN(C(=O)CSc2ccc3nnc(CCNC(=O)c4ccc(OC)cc4)n3n2)CC1	-4.7%	-4.1%	-5.4%	12.5%	·	7.94µM*
O=C(COc1c(Br)cc(Br)c2cccnc12)N1CCc2ccccc2C1	-0.9%	?	-17.7%	-7.6%[46.1 µM]	17.8µM*	11.2µM*
CCO/C=C/C(O)(CNC(=O)c1ccc(C(C)(C)C)cc1)C(F)(F)F (stereo not drawn)	6.0%	6.5%	2.4%	-8.5%	25.1µM*	-7.0%
SMILES	Tau fibril FP	Tau fibril ThT	Tau fluor counter	NPSR antag	HPGD inh	ALDH1A1 inh
CCOC(=O)CSc1nc(N2CCOCC2)c2c(c1C#N)CC(C)(C)N(C)C2	5.5%	?	-6.2%	10.1%[46.1 µM]	·	17.8µM*
O=C(COc1ccc(Br)cc1)c1ccc2c(c1)CCCC2	2.6%	?	-15.3%	-29.2%[46.1 µM]	-28.4%	9.0%
O=S(=O)(c1cccc(C(F)(F)F)c1)N1CCN(C(=S)NCc2ccco2)CC1	-3.1%	5.5%	-13.0%	-19.0%	-8.0%	-3.6%
Cc1n[nH]c(C)c1Sc1ccccc1N=Cc1cc([N+](=O)[O-])ccc1O	1.0%	-19.8%	-8.1%	0.9%[46.1 µM]	-7.3%	3.2%
CC(=O)/C=C/c1ccccc1O	?	-14.9%	-0.1%	10.9%	·	4.5%
CC(C)(C)NC(=O)COC(=O)c1cncc(Br)c1	3.2%	2.1%	7.2%	5.7%[46.1 µM]	-10.7%	4.9%
Cn1c(=O)n(C)c2cc(C(=O)c3ccccc3)ccc21	8.2%	-3.9%	-3.1%	-8.7%[46.1 µM]	-14.3%	7.94µM*
C[C@@H](C(=O)Nc1ccc2ccccc2c1)[C@H]1C[C@]1(C)[C@H](NC(=O)c1cccnc1)c1ccccc1	2.4%	-11.6%	-27.5%	-19.7%	-5.1%	11.2µM*
CC(=O)N1N=C(c2cccs2)CC1c1ccc(C)o1 (stereo not drawn)	3.1%	8.2%	-8.9%	-10.6%	·	3.6%
N=C1/C(=C\c2ccc(-c3cccc(Cl)c3)o2)C(=O)N=C2SC=C(c3ccccc3)N12	2.0%	0.9%	-3.7%	5.1%	14.1µM*	?
CCc1cc2c(=O)c(-c3cnn(-c4ccccc4)c3)c(C)oc2cc1OCC(=O)Nc1ccc(F)c(F)c1	-4.5%	-9.2%	-9.1%	7.94µM*	-14.1%	17.8%
CCOc1ccc(NC(=O)CSc2nc3ccccc3c(=O)n2CCCC(=O)NCCCN2CCCC2=O)cc1	-2.6%	-16.1%	-11.4%	-22.7%	·	7.94µM*
O=C(N/N=C/c1cn(-c2ccccc2)nc1-c1cc2ccccc2o1)c1c[nH]c2ccccc12	14.1µM*	3.4%	?	-32.6%	·	?
O=C(CSc1nc2cc(Cl)c(Cl)cc2[nH]1)c1ccc2c(c1)OCO2	?	?	?	25.5%	·	·
CCCOC(=O)c1ccc(NC(=O)CCOc2ccccc2)cc1	-13.3%	?	?	-20.6%[46.1 µM]	-17.6%	14.1µM*
CC(/C=C1\SC(=S)N(CC(=O)O)C1=O)=C\c1ccccc1	-7.8%	7.94µM*	-23.0%	10.1%[7.67 µM]	·	·
C[C@H](O/N=C1/[C@H]2O[C@@H]2[C@@H](O)[C@H]2[C@H]1CCn1c(=O)n(-c3ccccc3)c(=O)n12)c1cn([C@H](CO)Cc2ccccc2)nn1	-1.4%[11.6 µM]	-6.1%[11.5 µM]	-7.3%[11.6 µM]	·	·	-1.2%[13.5 µM]

Assay outcomes (PubChem)
